From PubChem BioAssay (EPA / NIEHS)
Results filed as inconclusive are left out. Activity calls are given as the source filed them. Rule for the calls: active = hit-call score of the fitted dose curve at least 0.9, where 1 is the maximum; inconclusive = response in the unintended direction; inactive = score below 0.9.

Experiment: CCTE_Deisenroth_AIME_384WELL_CTox_Active: Cytotoxicity Assessment (CTOX) in CCTE's 384-well Estrogen Receptor Transactivation Assay with AIME metabolic competence (metabolism positive), Deisenroth Lab (AID 2284037);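 note: chemicals first conditioned 2 h by alginate-bound induced rat liver S9 before cells; activity means signal loss indicating cell death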
Experimental: CCTE_Deisenroth_AIME_384WELL (AIME metabolism assay) is a cell-based, single-readout assay that uses VM7Luc4E2, a human mammary gland/breast cell line, with measurements taken at 24 hour after chemical dosing in a 384-well plate.CCTE_Deisenroth_AIME_384WELL_CTox_Active is one of four assay components measured or calculated from the CCTE_Deisenroth_AIME_384WELL assay. It is designed to make measurements of a protease substrate, a type of viability indicator, as detected with substrate cleavage to a fluorescent probe in living cells.CCTE_Deisenroth_AIME_384WELL_CTox_Active is a component of the CCTE_Deisenroth_AIME_384WELL assay that measures the effect of retroftting the VM7Luc ERTA assay with the Alginate Immobolization of Metabolic Enzymes (AIME) metabolism method. AIME is optimized to impart phase I hepatic metabolism using phenobarbital/beta-naphthoflavone induced hepatic S9 from male Sprague Dawley rats. Parent chemicals are incubated for 2 hours in the AIME assay prior to transfer to the VM7Luc ERTA assay plate. […] This endpoint evaluates cytotoxicity in metabolism positive mode. Using a type of flourescent probe in VM7Luc cells, loss-of-signal activity can be used to understand loss of viability. This assay endpoint, CCTE_Deisenroth_AIME_384WELL_CTox_Active, was analyzed with bidirectional fitting in the ERTA assay.
The AIME procedure consists of a preparative "pre-stamping" step using a barium chloride/poly-L-lysine (PLL) solution followed by "stamping" the lid in alginate-hepatic S9 (metabolism positive) or alginate-water (metabolism negative) to form microspheres. Once stamping is completed, the AIME lids are placed in duplicate microplates (metabolism positive or negative) containing chemical solutions and incubated for two hours to facilitate metabolic reactions. The conditioned medium, containing parent chemical or metabolites, is then transferred to the cell-based VM7Luc Estrogen Receptor Transactivation Assay (ERTA) for 24 hours. A typical experimental design tests a 10-point concentration series (0.002 - 200 uM) for 8 compounds (96-well format) (Deisenroth 2020) or 32 compounds (384-well format) (Hopperstad 2022) in single technical replicate. AIME assay controls include trans-stilbene (bioactivated control) and ethylparaben (bioinactivated control). ERTA assay plate controls include 17-beta estradiol (positive control) and DMSO (solvent control). Experiments typically comprise a minimum of four experimental replicates (n=4).
In the case of `COC(=O)N(OC)c1ccccc1COc1ccn(-c2ccc(Cl)cc2)n1`, the AC50 is reported as 2.68 µM (active). With `CCCCNC(=O)OCC#CI` the AC50 was 145 µM (active). With `COc1cnc(OC)n2nc(NS(=O)(=O)c3c(OCC(F)F)cccc3C(F)(F)F)nc12` the outcome was “inactive”. With `CCON=C(CC)C1=C(O)CC(c2c(C)cc(C)cc2C)CC1=O` (stereo unspecified) the outcome was “inactive”. With `C#CCOS(=O)OC1CCCCC1Oc1ccc(C(C)(C)C)cc1` (stereo unspecified) the AC50 was 18.6 µM (active). For `N#Cc1cc(Br)c(O)c(Br)c1`, the outcome was “inactive”. With `CCOc1cc(Oc2ccc(C(F)(F)F)cc2Cl)ccc1[N+](=O)[O-]` the outcome was “inactive”. In the case of `CC(C)(C)c1ccc(CSc2cnn(C(C)(C)C)c(=O)c2Cl)cc1`, the AC50 is reported as 19.8 µM (active). With `CCNc1nc(Cl)nc(NC(C)C)n1` the outcome was “inactive”. In the case of `Oc1ccccc1-c1ccccc1`, the outcome is reported as “inactive”. For `CCc1nn(C)c(C(=O)NCc2ccc(C(C)(C)C)cc2)c1Cl`, the AC50 was 1.82 µM (active).
